Measured values as given in PubChem BioAssay (NCATS).
Results filed as inconclusive are left out. The source made the active and inactive calls. The call rests on the fitted dose curve; in most records, active means well fitted cell-killing curve with a large enough effect; inconclusive means small, poorly fitted or top-dose-only effect, or effect the other way; inactive means no such curve, though single readings can be large or run the other way.

Experiments:
[1] = Quantitative High-Throughput drug screen in 47 multiple myeloma cell lines against the NCATS MIPE library collection: PCM6_Riken cell viability assay (AID 1919870); further: nearly all actives have a fitted effect of over 30% in size
Method in brief: (§1)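 Inhibition of viability over 48 h was scored by ATP content (CellTiter-Glo) in 500-cell wells. Zero and full viability were defined by media-only and DMSO-only wells.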

[2] = Quantitative High-Throughput drug screen in 47 multiple myeloma cell lines against the NCATS MIPE library collection: RPMI8226_ATCC cell viability assay (AID 1919871); further: nearly all actives have a fitted effect of over 30% in size
Method in brief: as §1

[3] = Quantitative High-Throughput drug screen in 47 multiple myeloma cell lines against the NCATS MIPE library collection: OPM2_DSMZ cell viability assay (AID 1919872); further: nearly all actives have a fitted effect of over 30% in size
Method in brief: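 Inhibition of cell viability is measured here. Each line was plated at 500 cells per well, treated with MIPE 4.0 drugs, kept 48 hours at 37C, then assayed for ATP content by CellTiter-Glo luminescence.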

[4] = Quantitative High-Throughput drug screen in 47 multiple myeloma cell lines against the NCATS MIPE library collection: KMS11_JCRBsus cell viability assay (AID 1919873); further: nearly all actives have a fitted effect of over 50% in size
Method in brief: as §1

[5] = Quantitative High-Throughput drug screen in 47 multiple myeloma cell lines against the NCATS MIPE library collection: KMS28BM_JCRB cell viability assay (AID 1919874); further: nearly all actives have a fitted effect of over 35% in size
Method in brief: as §1

Measured: Potency
Potency means the concentration at half of the fitted maximal effect.

Cc1cnn(C)c1C(=O)Nc1cc(Nc2ccc3c(C=Cc4ccccn4)n[nH]c3c2)ccc1F
active: [1] 4690 nM | [2] 26400 nM | [3] 18700 nM | [4] 11800 nM | [5] 20900 nM

C=CCNc1c(O)cc2c(O)c1C[C@@H](C)C[C@H](OC)[C@@H](O)[C@@H](C)C=C(C)[C@H](OC(N)=O)[C@@H](OC)C=CC=C(C)C(=O)N2
active: [1] 833 nM | [2] 418 nM | [3] 1660 nM | [4] 46.9 nM | [5] 935 nM

C=CC(=O)Nc1ccc2ncnc(Nc3ccc(OCc4cccc(F)c4)c(Cl)c3)c2c1
active: [1] 1660 nM | [2] 9350 nM | [3] 1050 nM | [4] 187 nM | [5] 132 nM

CCNC(=O)Nc1ccc(-c2nc3c(c(N4CCOC[C@H]4C)n2)CCN(C2COC2)C3)cc1
active: [1] 1320 nM | [2] 743 nM | [3] 1660 nM | [4] 296 nM | [5] 526 nM

Cn1cc(CNCC2CCN(c3ncc(C(=O)NO)cn3)CC2)c2ccccc21
active: [1] 37.2 nM | [2] 66.2 nM | [3] 41.8 nM | [4] 26.4 nM | [5] 18.7 nM

CCS(=O)(=O)Nc1ccc2[nH]c(O)c(C(=Nc3ccc(CN4CCCCC4)cc3)c3ccccc3)c2c1
active: [1] 3720 nM | [2] 332 nM | [3] 833 nM | [4] 166 nM | [5] 132 nM

C[C@@]12C(=O)OC(=O)[C@@]1(C)C1CCC2O1
active: [1] 2350 nM | [2] 2960 nM | [3] 662 nM | [4] 743 nM | [5] 1050 nM
